Screens: PubChem BioAssay, National Center for Advancing Translational Sciences (NCATS)
RORgamma inh: qHTS for inhibitors of ROR gamma transcriptional activity; hit rate 5.4% among 310,000; Drosophila S2 Gal4-RORgamma UAS-luciferase reporter, 20 h; AID 2551, 2010; Nuclear receptor ROR-gamma (Mus musculus), P51450; Potency, µM (highest dose often 53.6 µM), for the others: at the highest dose activity change, negative = inhibition, hits mostly inhibitors; also: potency is read from the fitted curve at half-maximal effect; nearly all actives have a fitted effect of over 60% in size
Target sequence (P51450 whole entry, looked up, the tested form may be a part): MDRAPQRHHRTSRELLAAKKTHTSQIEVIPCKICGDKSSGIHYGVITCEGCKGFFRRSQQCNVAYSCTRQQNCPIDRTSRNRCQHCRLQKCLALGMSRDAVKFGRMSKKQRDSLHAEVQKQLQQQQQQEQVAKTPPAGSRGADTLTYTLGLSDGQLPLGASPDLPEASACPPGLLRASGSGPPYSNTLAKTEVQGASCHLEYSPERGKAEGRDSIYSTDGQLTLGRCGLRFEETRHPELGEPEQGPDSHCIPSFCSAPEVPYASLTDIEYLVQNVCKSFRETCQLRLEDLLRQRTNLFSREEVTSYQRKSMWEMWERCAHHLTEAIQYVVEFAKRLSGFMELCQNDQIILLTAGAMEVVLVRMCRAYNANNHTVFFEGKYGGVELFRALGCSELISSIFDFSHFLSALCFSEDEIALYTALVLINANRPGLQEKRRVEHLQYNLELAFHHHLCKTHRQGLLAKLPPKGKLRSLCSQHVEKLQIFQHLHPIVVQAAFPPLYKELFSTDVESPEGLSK
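Compounds are pin-transferred onto Drosophila Schneider cells expressing a copper-inducible Gal4–ROR gamma transactivation domain fusion. After 1 hr, copper sulfate is added to 700 uM final; luciferase is read 20 hr later.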
TDP1 cell noCPT: qHTS for Inhibitors of human tyrosyl-DNA phosphodiesterase 1 (TDP1): qHTS in cells in absence of CPT | Potency, µM (series often up to 46.2 µM), for inactives: at the highest dose activity change, negative = growth inhibition, hits mostly inhibitors | hit rate 15% among 420,000 | DT40 Tdp1-/- hTDP1 cells, no CPT, ATP luminescence, 48 h; also: potency is read from the fitted curve at half-maximal effect; nearly all actives have a fitted effect of over 55% in size
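Cells were dispensed at 400 per well, compounds added by pin tool, plates incubated ≥48 hr at 37 °C, then CellTiter-Glo added for 30 min at room temperature before luminescence reading. Line: DT40 Tdp1-/- complemented with hTDP1; camptothecin omitted.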
LDHA inh: qHTS assay for inhibitors of human lactate dehydrogenase; L-lactate dehydrogenase A chain (Homo sapiens), P00338; purified LDHA, NADH/diaphorase-resazurin fluorescence; hits give low values; activity change, % (values are at about 110 or 230 µM); hit rate 0.15% among 480,000; AID 1347041, 2019; in the data active = activity change below about -30%; inconclusive = mostly about -25% to -30%;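 also: plate controls were DMSO wells for no effect and wells without enzyme for full effect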
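Remaining NADH was detected by diaphorase (0.133 mg/mL) converting 37 µM resazurin to fluorescent resorufin, read at 0 and 20 minutes. The preceding 5-minute room-temperature reaction used 2 nM LDHA, 0.2 mM sodium pyruvate and 0.06 mM NADH at pH 7.4.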
IL1B secr inh: qHTS for Inhibitors of Inflammasome Signaling: IL-1-beta AlphaLISA Primary Screen. THP-1 LPS/ATP IL-1B secretion, AlphaLISA, 16 h; hits give low values. activity change, % at 57.5 µM. hit rate 4.7% among 360,000. AID 743279, 2014; in the data active = activity change below about -50%; inconclusive = mostly about -30% to -49%
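Secreted IL-1B measured by AlphaLISA bead assay after 16 h compound exposure of THP-1 cells; compounds (final up to 57.5 uM) added 1 h before LPS (250 ng/mL) and ATP (1.25 mM) stimulation; lower signal means less secretion.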
DT40 TDP1 CPT: qHTS for Inhibitors of human tyrosyl-DNA phosphodiesterase 1 (TDP1): qHTS in cells in presence of CPT | chicken DT40 Tdp1-/-;hTDP1 cells + 20 nM CPT, ATP luminescence, 48 h | Potency, µM (series often up to 46.2 µM), for the others: top-dose activity change, negative = growth inhibition, actives largely listed as inhibitors | hit rate 12% among 420,000 | AID 686979, 2013; also: potency is read from the fitted curve at half-maximal effect; nearly all actives have a fitted effect of over 55% in size
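Cell growth measured by CellTiter-Glo luminescence after a minimum 48 h, 37 C compound exposure with 20 nM CPT in Tdp1-knockout DT40 cells stably expressing hTDP1, seeded 400/well; qHTS titration format.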
VP16 counter: VP16 counterscreen qHTS for inhibitors of ROR gamma transcriptional activity. hit rate 3.5% among 310,000. Drosophila S2 Gal4-VP16 UAS-luciferase, luminescence, 20 h. AID 2546, 2010. Potency, µM (series often up to 53.6 µM), for inactives: top-dose activity, negative = inhibition, hits mostly inhibitors;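 also: Gal4-VP16 expression switched on by copper sulfate through the metallothionein promoter; potency is read from the fitted curve at half-maximal effect; nearly all actives have a fitted effect of over 50% in size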
Numbers without * were called inactive; u = inconclusive; x = no result shown; [ ] = dose if it differs, or a comment. The list is not random: actives were taken first. Their share in the collection is about 18%. Unless noted, calls follow the shape of the dose curve; as a rule, active = well fitted curve in the direction sought with a large enough effect; inconclusive = small, poorly fitted or top-dose-only effect, or another doubt; inactive = no such curve, though single readings can be large; an effect the other way counts as inactive or inconclusive. Unless noted, % is scaled to controls: 0 for no effect and ±100 for the full control effect.

SMILES	RORgamma inh	TDP1 cell noCPT	LDHA inh	IL1B secr inh	DT40 TDP1 CPT	VP16 counter
Cc1cccc(C(=O)Nc2c(NCC3CCCCC3)c3ccccc3oc2=O)c1	x	x	0	x	x	x
Cc1ccc(CCC2CCN(C(=O)c3cccc(C#N)c3)CC2)cc1	x	x	8	x	x	x
CCc1c(C)[nH]c2ccc(OC)cc2c1=O	x	x	6	x	x	x
COc1ccc(-c2nc3ccc(Cl)cn3c2Cc2cccc(F)c2)cc1OC	x	21µM*	-1	0	23µM*	x
C=CCN(Cc1ccc(Br)s1)C(=O)c1ccc(OCc2c(C)noc2C)cc1	x	16µM*	1	-11	u	x
CC1CCN(C(=O)CCc2nc3sc4c(c3c(=O)[nH]2)CCCCC4)CC1	x	x	-9	x	x	x
COCCn1c(=S)[nH]c2cc(C(=O)N3CCN(Cc4ccc5c(c4)OCO5)CC3)ccc2c1=O	13%	18µM*	-2	-18	u	0%
Cc1ccc(N(Cc2ccccc2)C(=O)c2cc(S(=O)(=O)N3CCOCC3)ccc2N2CCCC2)cc1	x	21µM*	0	-5	21µM*	x
COC(=O)c1cc(N2CCOCC2)ccc1N	x	x	-16	x	x	x
Cc1ccc(C2=NNC(=Nc3ccc(F)cc3)SC2)cc1	u	u	-6	-74*	u	u
COc1cc(C(=O)/C=C/c2ccc(F)cc2)ccc1S(C)(=O)=O	x	x	6	x	x	x
COc1ccc(CNC(=O)C2CCN(S(=O)(=O)c3ccc4c(c3)NC(=O)C(C)S4)CC2)cc1 (stereo unspecified)	26%	u	-3	8	u	-4%
O=C(/C=C/c1ccc(Cl)cc1Cl)NC(=S)Nc1ccc(CN2CCOCC2)cc1	3.5µM*	13µM*	-11	-14	16µM*	4.5µM*
COc1cccc(NC(=O)c2ccc(CNS(=O)(=O)c3ccc4c(c3)C(C)(C)C(=O)N4C)cc2)c1	x	23µM*	-1	x	u	x
O=C1/C(=C\c2ccccn2)SC(=S)N1Nc1ncc(C(F)(F)F)cc1Cl	11µM*	-29%	12	-7	-27%	u
CCCNC(=O)C1CCN(C(=O)c2ccc(C(F)(F)F)cc2)CC1	x	x	6	x	x	x
Cc1ccc(CNC(=O)COC(=O)Cc2ccc(-c3ccccc3)cc2)cc1	1%	u	-4	13	u	4%
O=C(Cn1cnc2cc([N+](=O)[O-])ccc2c1=O)Nc1ccc2c(c1)OCO2	5%	3%	1	56	-10%	-7%
CN1CCN(c2ncnc3scc(-c4ccccc4Cl)c23)CC1	-32%	9.2µM*	-8	u	u	1%
CCCn1c(Cn2ccnc2C)nc2cc(NC(=O)c3ccccc3)ccc21	x	x	9	x	x	x
N#C/C(=C/c1c2ccccc2cc2ccccc12)c1nc2ccccc2[nH]1	x	x	9	x	x	x
CCOC(=O)Cc1cc(=O)n(-c2nc3ccccc3s2)[nH]1	-21%	18µM*	-9	13	-29%	4%
CCc1noc(C)c1C(=O)Nc1nc2ccc(F)cc2s1	x	-16%	4	48	7%	x
Cc1nc2cc(NC(=O)COc3ccc(Br)cc3)ccc2o1	x	x	3	x	x	x
Cc1ccc(S(=O)(=O)N2CCN(C(=O)c3sccc3-c3ccccc3)CC2)cc1	10%	18µM*	-4	0	u	-2%
SMILES	RORgamma inh	TDP1 cell noCPT	LDHA inh	IL1B secr inh	DT40 TDP1 CPT	VP16 counter
C[C@]12CC[C@H](O)CC1=CCC1C2CC[C@@]2(C)C1CC[C@@H]2NCc1ccccc1 (stereo partly specified)	x	21µM*	-16	17	21µM*	x
Cc1ccc(-c2csc(Cc3nc(-c4cc5ccccc5oc4=O)cs3)n2)cc1	38%	23µM*	1	-27	18µM*	-27%
O=C(CCCn1c(=O)c2cccn2c2ccc(F)cc21)N1CCN(c2ccccn2)CC1	x	x	0	x	x	x
CC1Cc2ccccc2N1C(=O)c1ccc(N2CCCC2)c([N+](=O)[O-])c1 (stereo unspecified)	u	u	0	-82*	u	u
Cc1ccc(C)c(-c2cc(C(=O)NC3CCCC3)c3cc(Br)ccc3n2)c1	x	x	7	x	x	x
CC(=O)NC(=S)Nc1ccccc1N1CCCCC1	2.5µM*	-15%	-2	26	-6%	7.1µM*
CCOC(=O)C1(Cc2cccc(OC)c2)CCN(Cc2cnc(N)nc2)CC1	1%	-16%	-15	-1	10%	3%
CCN(CC)C(=O)c1nn(-c2ccc(OC)cc2)c(=O)c2c(N)scc12	x	x	16	x	x	x
COc1ccccc1C1CC(c2ccc(C)cc2)Nc2ncnn21 (stereo unspecified)	-40%	18µM*	-3	-17	u	-29%
COc1cc2nc(SCC(=O)Nc3cccc(C)c3)n3nc(CCn4c(C)nc5ccccc54)nc3c2cc1OC	x	2.6µM*	-4	x	2.6µM*	x
CC(C)c1ccc(-c2cc(=O)c3cc(NC(=O)CCc4cc(Cl)no4)ccc3o2)cc1	x	x	1	x	x	x
COc1cc(OC)cc(C2=Cc3ccc(OC)cc3C(CC(C)=O)N2c2ccc(-c3cccs3)cc2)c1 (stereo unspecified)	x	8.2µM*	12	0	21µM*	x
NCCc1c(-c2ccccc2)n(-c2ccccc2)c2ccccc12	u	u	-5	-97*	u	u
COc1ccc2ccccc2c1/C=N/NC(=S)Nc1cc(S(=O)(=O)N2CCOCC2)ccc1N1CCOCC1	2.8µM*	-5%	-4	-8	-4%	10µM*
CCCCCOc1ccc(Br)cc1/C(C)=N/NC1=NCCN1	2.5µM*	4.6µM*	0	-103*	5.8µM*	u
COc1cc(CNc2ccccc2SC)cc(OC)c1OC	5%	21µM*	18	-2	21µM*	14%
CC(NC(=O)c1nn(-c2ccccc2)c(=O)c2ccccc12)C1CC1 (stereo unspecified)	x	x	-1	x	x	x
COc1ccc(/C=C/C(=O)CC(=O)/C=C/c2cccc(O)c2OC)cc1O	6.3µM*	3µM*	x	x	6.6µM*	4%
O=C(CSc1ccccc1)Nc1ccc(-c2nc3ccccc3[nH]2)cc1	u	10µM*	-10	2	23µM*	u
Cc1cccc(N2CCN(C(=O)c3sc4nc5n(c(=O)c4c3C)CCC5)CC2C)c1 (stereo unspecified)	x	13µM*	5	x	16µM*	x
